Screening results as filed in PubChem.
The full list was thinned out, with hits kept by preference.
Giardia FBPA inh: qHTS Assay for Inhibitors of Fructose-1,6-bisphosphate Aldolase from Giardia Lamblia; purified Giardia FBPA; Potency, µM (highest dose often 59.6 µM), inactives show top-dose activity, negative = inhibition, actives largely listed as inhibitors; 290,000 compounds, 0.71% hits; note: potency is the fitted concentration of half-maximal effect; % is set by controls: 0 for no effect and ±100 for the full control effect; nearly all actives have a fitted effect of over 55% in size
Target sequence (A8B2U2 whole entry, looked up): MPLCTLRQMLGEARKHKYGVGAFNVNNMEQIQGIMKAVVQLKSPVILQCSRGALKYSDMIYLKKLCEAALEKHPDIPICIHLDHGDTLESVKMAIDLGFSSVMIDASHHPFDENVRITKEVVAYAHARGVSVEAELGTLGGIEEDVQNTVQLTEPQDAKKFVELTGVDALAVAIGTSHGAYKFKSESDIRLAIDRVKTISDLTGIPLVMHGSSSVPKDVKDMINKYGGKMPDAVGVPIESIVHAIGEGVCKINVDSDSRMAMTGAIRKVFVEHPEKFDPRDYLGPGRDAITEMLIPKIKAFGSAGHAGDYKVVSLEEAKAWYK
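40 nM FBPA preincubated 10 min at RT with compound (up to 57.5 uM final), then substrate plus GAPDH/TPI/NAD/arsenate coupling and diaphorase/resazurin added. Fluorescence read after 20 min at RT, 525/598 nm.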
Cycloheximide cs: Cycloheximide Counterscreen for Small Molecule Inhibitors of Shiga Toxin; cell reporter, cycloheximide protein synthesis inhibition counterscreen; max response, %; 300,000 compounds, 12% hits; in the data active = max response mostly above about 13%, no sharp cut-off; inactive = mostly below about 14%; note: read at 38.3 µM for the half of the compounds with a filed dose; 0% is about no effect
Sm TGR block: qHTS Assay for the Inhibitors of Schistosoma Mansoni Peroxiredoxins; Schistosoma mansoni thioredoxin glutathione reductase (TGR), Q962Y6; purified TGR, DTNB reduction, TNB absorbance 405 nm; Potency, µM (doses to about 114 µM), for inactives: at the highest dose activity change, negative = inhibition, hits mostly inhibitors; 360,000 compounds, 3% hits; AID 485364, 2010; note: potency is the fitted concentration of half-maximal effect; % is set by controls: 0 for no effect and ±100 for the full control effect; nearly all actives have a fitted effect of over 60% in size
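Kinetic colorimetric format: TGR-catalysed, NADPH-driven DTNB reduction monitored via TNB absorbance. Enzyme dispensed at 20 nM; compound exposure 15 min at room temperature before reaction start.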
Shiga inhibitor: A qHTS for Small Molecule Inhibitors of Shiga Toxin | AID 2315, 2010 | inhibition, % at 38.7 µM | Vero cells, Shiga toxin protein synthesis inhibition reporter | 290,000 compounds, 9.2% hits; in the data active = inhibition mostly above about 28%, no sharp cut-off; inactive = mostly below about 43%; note: 0% is about no effect
TbPYK inhibitor: qHTS of Trypanosoma Brucei Inhibitors | Potency, µM (doses to about 76.8 µM), for the others: top-dose activity, negative = inhibition, hits mostly inhibitors | 410,000 compounds, 0.12% hits | TbPYK enzyme, Kinase-Glo Plus ATP luminescence, 45 min; note: potency is the fitted concentration of half-maximal effect; % is set by controls: 0 for no effect and ±100 for the full control effect; nearly all actives have a fitted effect of over 50% in size
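Assay buffer: 50 mM TEA pH 7.2, 100 mM KCl, 10 mM MgCl2, 0.05% BSA, 0.01% Tween-20. Pyruvate kinase from T. brucei plus substrate met compound, then ADP (130 uM final). Luminescence was read post 45 min RT.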
LmPK inh: qHTS Assay for Inhibitors of Leishmania Mexicana Pyruvate Kinase (LmPK). Q27686. purified LmPK, Kinase-Glo ATP luminescence, 1 h. Potency, µM (top dose mostly 57.5 µM), for the others: at the top dose activity change, negative = inhibition, usual class: inhibitors. 290,000 compounds, 0.37% hits; note: potency is the fitted concentration of half-maximal effect; % is set by controls: 0 for no effect and ±100 for the full control effect
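Kinase-Glo luminescence read after 1 h RT reaction of 0.1 nM LmPK with 0.5 mM PEP and 0.1 mM ADP. Activity scaled between uninhibited and enzyme-free controls.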
* = called active by the depositor; u = inconclusive; x = no result shown. Unless noted, calls come from the whole dose curve; as a rule, active = well fitted curve in the direction sought with a large enough effect; inconclusive = small, poorly fitted or top-dose-only effect, or another doubt; inactive = no such curve, though single readings can be large; an effect the other way counts as inactive or inconclusive.

SMILES	Giardia FBPA inh	Cycloheximide cs	Sm TGR block	Shiga inhibitor	TbPYK inhibitor	LmPK inh
CC(=O)Oc1ccc(C(=O)[C@H]2[C@H]3C(=O)N(c4ccc(C)cc4C)C(=O)[C@H]3[C@@H]3C=CC=NN32)cc1	u	-2	18µM*	10	-6%	3%
CC(C)CNC(=S)Nc1ccc(S(N)(=O)=O)cc1	0%	-4	u	10	-17%	1%
CCOC(=O)/C=C/C(=O)OCC(=O)Nc1ccc(Cl)cc1Cl	0%	3	11µM*	-18	-1%	3%
CC(C)C(C(=O)NCc1ccco1)N(C(=O)CNS(=O)(=O)c1ccc(Cl)cc1)C1CCCC1 (centres undefined)	-15%	2	45µM*	21	1%	-7%
Cc1ccc(/C=C/C(=O)NC2=NCCS2)cc1	4%	70*	-20%	92*	-3%	-5%
C=C1C(=O)OC2CC1C(OC(C)=O)CC(C)=CCCC(C)=CCC[C@@]2(C)O (some centres undefined)	-1%	x	x	x	x	x
COCOc1cc(OC)ccc1C(=O)/C=C/c1cccc(C(F)(F)F)c1	-1%	x	x	x	x	x
COc1cccc(/C=C(\C#N)c2nc3ccc(C)cc3[nH]2)c1OCC(=O)O	-7%	27*	1%	40*	-1%	0%
CC(C)(C)Nc1ncnc2c1cnn2-c1ccccc1	-13%	57*	5%	96*	-1%	-4%
COC(=O)C1=C(C)NC(COC(N)=O)=C(C(=O)OC(C)C)C1c1cccc(Cl)c1Cl (centres undefined)	x	x	x	x	2%	x
COc1ccc2c(c1OC)C(=O)N(c1nccs1)C2	-2%	34*	0%	66	-5%	-16%
COCCNC(=O)CCCn1c(SCC(=O)Nc2cccc(C)c2)nc2c(sc3ccccc32)c1=O	x	x	-1%	x	-8%	x
COc1ccccc1-c1nccc(NCc2ccccc2)n1	5%	x	x	x	x	x
Clc1nc2ccccc2cc1-c1nnn(-c2ccccc2Br)n1	x	x	x	x	-7%	x
COc1cc2ccccc2cc1C(=O)Nc1ccccc1Cl	u	86*	1%	71*	-3%	-1%
O=C(COc1ccc(Cl)cc1)N1CCCC1	-1%	12*	-23%	37*	-5%	-3%
COc1cc(/C=N/Nc2nc(=O)[nH]nc2C)ccc1O	u	37*	2%	70*	-12%	-23%
C/C(=N/OC(=O)c1ccc(C)cc1)c1ccc(N2C(=O)C3CCCCC3C2=O)cc1 (centres undefined)	-3%	1	-11%	-14	-12%	4%
CC1CCc2c(sc(NC(=O)Cc3ccccc3)c2C(=O)Nc2ccc(Cl)cc2)C1 (centres undefined)	x	-9	-12%	-10	1%	x
Oc1ccc(Cl)cc1-c1cc(-c2ccco2)[nH]n1	-19%	30*	45µM*	57*	-16%	5%
O=C(Nc1ccc(Oc2ccccc2)cc1)C1CCN(c2ncccn2)CC1	12%	-3	-23%	4	-6%	-1%
C=CCc1cccc2cc(C(=O)Nc3ccc(F)cc3)c(=O)oc12	4%	11*	-10%	0	-2%	-7%
Cc1ccc(C)c(N(CC(=O)NC2CCCCC2)C(=O)CCC(=O)Nc2ccccn2)c1	6%	-2	-9%	-27	x	7%
Cc1ccc(CNC(=O)CC2(CC3=NS(=O)(=O)c4ccccc4N3)CCCC2)cc1	8%	8.5*	-1%	18	-1%	-2%
Cc1ccc(N2C(=O)NC(=O)/C(=C\c3cc(C)n(-c4cc(C(=O)O)cc(C(=O)O)c4)c3C)C2=O)cc1	-9%	-1	7.9µM*	-4	-3%	-2%
SMILES	Giardia FBPA inh	Cycloheximide cs	Sm TGR block	Shiga inhibitor	TbPYK inhibitor	LmPK inh
OCc1cc(Br)ccc1OCc1nc2ccccc2s1	8%	45*	4%	82*	-7%	0%
COc1ccc(C2CC(c3ccccc3)Oc3ccc(OC)cc32)cc1 (centres undefined)	4%	9	x	3	x	x
S=C(NCCc1ccccc1)NCCc1cnc[nH]1	-26%	16*	3%	x	-7%	-5%
CN(C(=O)c1ccc(NC(=O)Cc2cccc(NC(=O)C3CCN(C(=O)C4CCCC4)CC3)c2)cc1)C1CC1	x	x	x	x	-1%	x
COc1ccccc1C(=O)N/N=C(\C)CC(=O)Nc1ccc2c(c1)OCCO2	3%	9	-7%	30	-1%	-3%
Cc1ccc(CNC(=O)c2ccc3c(c2)N(Cc2ccccc2Cl)C(=O)CS3)cc1	x	x	6%	x	-3%	x
Cc1ccccc1/C=N\NC(=O)c1ccc(Cn2cccn2)o1	2%	5	20%	32	-4%	-4%
O=C(O)c1cccnc1SC1CC(=O)N(c2ccc(OC(F)F)cc2)C1=O (centres undefined)	5%	-1	45µM*	48	3%	2%
CN(C)c1ccc(NC(=O)c2ccc(COc3cccc(Cl)c3)o2)cc1	-24%	55*	-16%	77*	-8%	0%
CCCCCCC(=O)N(O)C1CC(=O)N(c2ccc(Cl)cc2)C1=O (centres undefined)	-16%	-2	0.56µM*	1	-24%	-25%
CCC(C)(C)n1nnnc1C(c1ccc(O)c(OC)c1)N1CCN(c2nc3ccccc3s2)CC1 (centres undefined)	1%	11	0.71µM*	55	-17%	6%
Cc1nn(-c2ccccc2)c(Cl)c1/C=N/NC(N)=O	-5%	27*	4%	33*	0%	1%
Cc1ccc(C)c(NC(=S)c2ccc3ccccc3n2)c1	10%	44*	7%	75*	18%	-3%
O=C(Nc1nc2n(n1)C(c1ccc(F)cc1)C=C(c1ccccc1)N2)c1cccc([N+](=O)[O-])c1 (centres undefined)	x	x	2%	x	-8%	x
O=C(COC(=O)CNS(=O)(=O)c1ccc(Br)cc1Cl)NC1CCCC1	x	x	-7%	x	9%	x
COc1cccc(N2CCN(C(=O)Cn3ncc4c(=O)oc5ccccc5c43)CC2)c1	x	x	6%	x	4%	x
CCCNC(=O)CCCN1C(=O)c2ccccc2Sc2ncccc21	-4%	4	-5%	-4	19%	3%
O=C(/C=C/c1ccc(OC(F)F)cc1)Nc1cccc(S(=O)(=O)N2CCOCC2)c1	x	25*	-21%	41*	6%	1%
CCOC(=O)c1c(NC(C)=O)sc(/C(C)=N/Nc2ccc(C(=O)O)cc2)c1C	0%	70*	0%	59*	10%	-3%
O=C(c1cc2cc(Cl)ccc2[nH]1)N1CCC2(CC1)OCCO2	x	28*	-17%	30*	-2%	11%
COc1ccc2c(c1)c1c(c(=O)n(-c3ccccc3)c(=O)n1CC(=O)Nc1ccc(F)cc1)n2C	x	x	-1%	x	0%	x
NS(=O)(=O)c1ccc(CNC(=O)c2ccc(S(=O)(=O)NCc3ccco3)cc2)cc1	x	x	-9%	x	0%	x
